Test results published in ChEMBL document CHEMBL4513216, “Probing the Open Global Health Chemical Diversity Library for Multistage-Active Starting Points for Next-Generation Antimalarials” (ACS Infect Dis, 2020).
Out of some 69,000 compounds screened, about 8,600 (12%) showed an effect of 50% or more. For the sample, strong results were picked, then their nearest neighbours and some compounds at random.

test system: Plasmodium berghei; experiment: Screen against P. berghei liver stage (PbLuc), transformed with Luciferase, at 10uM; type: functional, HepG2; conditions: tested at 10 uM

First: CN1CCCC1c1nnc2n1CCN(S(=O)(=O)c1ccccc1Cl)CC2 (stereo unspecified)
Second: c1ccc(Cc2nnc(CN3CCn4c(nnc4C4CC4)C3)o2)cc1
The INHIBITION of the first is lower: -12.252% for the first, 21.5% for the second.

Compared with NC(=O)[C@@H]1Cc2ccccc2N1C(=O)C1CC(c2ccccc2)=NO1 (stereo partly specified), Cc1cccc(CNC2CCCc3c2cnn3Cc2ccccc2)c1 (stereo unspecified) is higher in INHIBITION: -13.6% for the first, 26.4% for the second.

Going from CNC(=O)CN(C)C(=O)c1cc(Cl)c(Cl)n1C to Cc1nn(C)c(Cl)c1C(=O)NCC1(C(N)=O)CCOCC1, the INHIBITION falls from 37.1% to 27.5%.

First: Cc1nnc(NCc2cccc(OCc3ccccn3)c2)c(C#N)c1C
Second: COc1cccc(C(=O)NCc2ccccc2S(=O)(=O)N(C)C)c1
The INHIBITION of the first is lower: 40.1% for the first, 45.2% for the second.

First: COCC(=O)NCc1cc(=O)n2c(n1)CN(Cc1ccsc1)CCC2
Second: Cn1cc(-c2cccc(CNC(=O)N3CCC[C@@H]3CO)c2)cn1
The INHIBITION of the first is higher: 41.5% for the first, -21.6% for the second.

Compared with CO[C@H]1CN(C(=O)OC(C)(C)C)CC1NCc1cc[nH]c1 (stereo partly specified), CO[C@H]1CN(C(=O)OC(C)(C)C)CC1NCc1ccn(C)c1 (stereo partly specified) is higher in INHIBITION: 38.7% for the first, 39.6% for the second.

First: CO[C@H]1CN(C(=O)OC(C)(C)C)CC1NCc1ccoc1 (stereo partly specified)
Second: CO[C@H]1CN(C(=O)OC(C)(C)C)CC1NCc1ccco1 (stereo partly specified)
The INHIBITION of the first is lower: 66.5% for the first, 74% for the second.

First: CO[C@H]1CN(C(=O)OC(C)(C)C)CC1NCc1cccn1C (stereo partly specified)
Second: CC(C)(C)OC(=O)N1CC(=O)N(Cc2ccco2)CC(O)C1 (stereo unspecified)
The INHIBITION of the first is higher: 54.5% for the first, 29.8% for the second.

Going from CC(C)(C)OC(=O)N1CCC(C(=O)NCc2ccccc2)C1 (stereo unspecified) to CC(C)(C)OC(=O)N1CC(=O)N(CCc2ccccc2)CC(O)C1 (stereo unspecified), the INHIBITION rises from -10.3% to 9.36%.

Going from CN(Cc1ccco1)C(=O)[C@H]1CSCN1C(=O)OC(C)(C)C to CCn1cc(CN(C)C(=O)c2cccc(CCC(C)(C)O)c2)cn1, the INHIBITION falls from 29.6% to 7.11%.

First: CCOCCN1Cc2ncn(C)c2C(COCC2CCOCC2)C1 (stereo unspecified)
Second: CN(C)CCOCc1nnc2n1CCN(CC1CC1)CC2
The INHIBITION of the first is higher: 36.9% for the first, 36.2% for the second.

Compared with CCCc1ccc2oc(C(=O)N3CCN(CCOC)CC3)c(C)c2c1, CCN1CCN(C(=O)NCc2cccc(-c3cnn(C)c3)c2)CC1 is higher in INHIBITION: -13.1% for the first, 50.1% for the second.

Compared with COc1ccc(-n2cccn2)c(CN2CCC3(CCCN(C)C3=O)C2)c1 (stereo unspecified), Cc1ccc2c(n1)N(CCn1cccn1)CCN(S(C)(=O)=O)C2 is lower in INHIBITION: 43.9% for the first, -73.5% for the second.

Going from Nc1nc(N)c2c(n1)OC1(CCN(C(=O)CC3CCCNC3)CC1)C2 (stereo unspecified) to Cc1oncc1C(=O)N1CCC2(CC1)C(c1cnn(C)c1)CC(=O)N2C (stereo unspecified), the INHIBITION falls from 27.1% to -15.5%.

First: Cc1cc(C(=O)N[C@H]2Cc3ccccc3[C@@H]2N)c(=O)[nH]c1C
Second: Cc1ccc(C(=O)NCc2ccccc2S(=O)(=O)N(C)CCO)cc1F
The INHIBITION of the first is higher: 21.5% for the first, -27.8% for the second.

Going from Cc1nc(CN2CCN(C)C(=O)C23CCN(CC2CCCC2)CC3)cs1 to Cc1nn(C)cc1NC(=O)CN1CCN(C2CCCC2)C(=O)C1, the INHIBITION falls from 49.4% to 19.35%.

Compared with Cc1noc([C@H]2COC[C@H]3CN(C(=O)Cc4ccccc4F)C[C@H]32)n1, CCOc1ccccc1CC(=O)N1C[C@H](C2CC2)[C@@H](N)C1 is lower in INHIBITION: 12.7% for the first, 2.66% for the second.

First: O=C(CCCn1cccn1)N1C[C@@H](O)[C@H](Oc2cccc(F)c2)C1
Second: CC(C)(O)CCc1cccc(C(=O)NCc2cnn3cccnc23)c1
The INHIBITION of the first is lower: 32.8% for the first, 54.5% for the second.

Going from Cc1cnccc1CN(C)C(=O)c1cccc(CCC(C)(C)O)c1 to COc1cccc(C(=O)NCc2ccccc2S(=O)(=O)N(C)CCO)c1, the INHIBITION rises from -2.39% to 78.1%.

First: Cc1cccnc1[C@H](C)NC(=O)c1cccc(CC2CCNCC2)c1
Second: O=C(NCc1cnn2cccnc12)c1cccc(CC2CCNCC2)c1
The INHIBITION of the first is lower: 15% for the first, 77.7% for the second.

Compared with CC(C)Cn1cncc1CNC(=O)c1cccc(CC2CCNCC2)c1, Cn1cc(C(=O)N2CC[C@@H]3[C@@H]2CCN3Cc2cccc(C#N)c2)cn1 is lower in INHIBITION: 42.3% for the first, 41.6% for the second.

Compared with CC(C)c1nc(C2CCCN2Cc2nccn2CC(F)(F)F)no1 (stereo unspecified), Cc1ccc(NC2CCN(C(=O)CCOCC(F)(F)F)CC2)nn1 is higher in INHIBITION: 26.4% for the first, 33.3% for the second.

First: c1cc(-c2cnc(NC3CC3)nc2[C@@H]2CCCO2)ccn1
Second: O=c1[nH]c(-c2ccncc2)ncc1-c1ccnc(NC2CCCCC2)n1
The INHIBITION of the first is higher: 5.34% for the first, 1.11% for the second.

Compared with CS(=O)(=O)NCC1CCCN(C(=O)COCC2CC2)C1 (stereo unspecified), O=C(COCC1CC1)N1CCSCC1 is higher in INHIBITION: 48.1% for the first, 64.9% for the second.

Going from Cc1ccc(NC2CCN(C(=O)COc3ccccc3)CC2)nn1 to Cc1ccc(NC2CCN(C(=O)COCC3CC3)CC2)nn1, the INHIBITION rises from -29.7% to 56.6%.

Going from Cc1ccc(NC2CCN(C(=O)COC3CCCCC3)CC2)nn1 to Cc1ccc(NC2CCN(C(=O)COC3CCCC3)CC2)nn1, the INHIBITION falls from -7.81% to -28.4%.

Going from CC(C)(O)CN1CCN(C(=O)COCC2CC2)CC1 to Cc1ccc(NC2CCN(C(=O)COCC(F)(F)F)CC2)nn1, the INHIBITION rises from -38.8% to 53%.

First: O=C(NCc1csc(Br)c1)N1CCOCC1
Second: CCn1cc(NC(=O)NCc2ccc(CN3CCOCC3)cc2)cn1
The INHIBITION of the first is lower: -6.865% for the first, 30.2% for the second.

Compared with COCCC(=O)NCCc1nc2cc(-c3ccc(OC)cc3)ncn2n1, COCCc1ncc(CNC2(c3ccc(Cl)cc3)CC2)cn1 is lower in INHIBITION: 23.5% for the first, -57.4% for the second.

First: CN(C)CC1[C@H]2CN(C(=O)c3cc(=O)[nH]c4ccc(F)cc34)C[C@@H]12 (stereo partly specified)
Second: CN(C)c1cc(C2CCCN2C(=O)c2ccc(=O)n(C)c2)ccn1 (stereo unspecified)
The INHIBITION of the first is higher: 43% for the first, -76.7% for the second.

Compared with CCC(C(=O)NC(C)(C)C)n1ccc2ncccc2c1=O (stereo unspecified), COc1ncccc1CNC(=O)Nc1ccc(N(C)C)nc1 is lower in INHIBITION: 20.9% for the first, 15.6% for the second.

Going from c1coc(-c2nc(CNC3CCCNC3)no2)c1 (stereo unspecified) to C1CC(NCC2CC2)CN(Cc2noc(C3CC3)n2)C1 (stereo unspecified), the INHIBITION rises from -25.6% to 19.5%.

Going from CN(C)c1cc(CNC(=O)c2ccccc2Cl)ccn1 to O=C(NCc1cccc(F)c1)NCC(O)c1cccc(F)c1 (stereo unspecified), the INHIBITION falls from -7.35% to -21.5%.

Compared with CC(c1cccc(Cl)c1)N(C)Cc1nc2c(cnn2C)c(=O)[nH]1 (stereo unspecified), Cc1ccc2[nH]c(CN(C)Cc3n[nH]c4c3CCC4)nc2c1 is lower in INHIBITION: 15.32% for the first, -30.5% for the second.

First: CC(C)CN1C[C@@H]2C(=O)N(C)C3(CCN(C(=O)C(C)C)CC3)[C@@H]2C1
Second: Cc1ccc(CN2CC[C@@]3(O)CCN(S(=O)(=O)N(C)C)C[C@H]3C2)cc1C
The INHIBITION of the first is lower: -40.5% for the first, -4.95% for the second.

First: Cc1noc(C(C)C)c1C(=O)NCCCN1CCNCC1
Second: Cc1noc(C(C)C)c1C(=O)NCCCN1CCCC1
The INHIBITION of the first is lower: -18% for the first, 66.2% for the second.

First: Cc1noc(C(C)C)c1C(=O)NCCCN1CCC(C)CC1
Second: Cc1noc(C2CCN(C(=O)c3cccs3)CC2)n1
The INHIBITION of the first is lower: -12.1% for the first, 21% for the second.

Going from Cc1c[nH]c(CN(C)C(=O)[C@@]23CNC[C@@H]2CN(c2ncccn2)C3)n1 to Cc1cnc(CN(C)C(=O)C23CNCC2CNC3)[nH]1 (stereo unspecified), the INHIBITION rises from 30% to 58.4%.

First: CNc1ncc(CN(C)C(=O)[C@@]23CNC[C@@H]2CN(C(=O)C2CC2)C3)cn1
Second: COCCN1C(=O)CCC12CCN(c1ncc(F)cn1)CC2
The INHIBITION of the first is lower: -149% for the first, 14.1% for the second.

Compared with Cc1ccc(CN2CCOCS2(=O)=O)cc1F, CCC1COCCN1C(=O)NCc1cccc(-c2cnn(C)c2)c1 (stereo unspecified) is lower in INHIBITION: 38% for the first, 21.2% for the second.

Compared with CN(C)c1ccc(-c2cc(C(=O)O)cc(S(=O)(=O)NC3CC3)c2)cc1, O=C(O)c1cc(-c2ccoc2)cc(S(=O)(=O)NC2CC2)c1 is lower in INHIBITION: 84.9% for the first, 27.6% for the second.

Going from O=C(O)c1cc(-c2ccc3c(c2)OCO3)cc(S(=O)(=O)NC2CC2)c1 to CCn1ncc2c1CCCC2NCc1cccc2c1OCO2 (stereo unspecified), the INHIBITION rises from 8.74% to 33.8%.

Compared with N#CC1Sc2nnc(-c3ccccc3F)n2N=C1N (stereo unspecified), Cc1ccccc1CN(C)C(=O)CCc1nc(-c2nnc[nH]2)no1 is higher in INHIBITION: 11.6% for the first, 13.7% for the second.

Compared with COc1ccc2[nH]cc(-c3ccnc(NC4CCCC4)n3)c2c1, COc1ccc2[nH]cc(-c3ccnc(N4CCC(C)CC4)n3)c2c1 is lower in INHIBITION: 90.1% for the first, 36.7% for the second.

Going from CCn1ncc2c1CCCC2NCc1cc(C)ccc1OC (stereo unspecified) to CCn1ncc2c1CCCC2NCc1ccc(OC)c(C)c1 (stereo unspecified), the INHIBITION rises from 9.14% to 38%.

Compared with CCn1ncc2c1CCCC2NCC1=Cc2ccccc2OC1 (stereo unspecified), CCn1ncc2c1CCCC2NCc1cccc2c1OCCO2 (stereo unspecified) is lower in INHIBITION: 63.9% for the first, 18.6% for the second.

Going from CCn1ncc2c1CCCC2NCc1ccc(OC)c(F)c1 (stereo unspecified) to CCCOc1ccc(CNC2CCCc3c2cnn3CC)cc1OC (stereo unspecified), the INHIBITION rises from 21.5% to 52%.

Compared with CCn1ncc2c1CCCC2NCc1ccc(C)s1 (stereo unspecified), Cc1ccc(CNC2CCCc3c2cnn3Cc2ccccc2)s1 (stereo unspecified) is higher in INHIBITION: -21.9% for the first, 60.9% for the second.

Going from CCn1ncc2c1CCCC2NCc1ccccc1N1CCOCC1 (stereo unspecified) to CCn1ncc2c1CCCC2NCc1cscn1 (stereo unspecified), the INHIBITION falls from 56.4% to 35.4%.

First: NC(=O)CN1CCCC(Cc2ccc(N3CCOCC3)nn2)C1 (stereo unspecified)
Second: CCCNS(=O)(=O)c1cnccc1N1CCN(C(C)C)CC1
The INHIBITION of the first is higher: 15.9% for the first, -15.5% for the second.

Compared with COC(=O)C(NC(=O)C1CCC1)c1cc(F)ccc1F (stereo unspecified), CN(Cc1ccc(F)c(F)c1)C(=O)CCc1nc(-c2nnc[nH]2)no1 is higher in INHIBITION: -19.9% for the first, 55.4% for the second.

First: Cc1ccc2nc(CN(C)Cc3n[nH]c4c3CCCCC4)[nH]c2c1C
Second: Cc1ccc2nc(CN(C)Cc3[nH]nc4c3CCC4)[nH]c2c1C
The INHIBITION of the first is higher: 69.6% for the first, -59.5% for the second.

First: CN(CCCc1ccccc1)C(=O)CCc1nc(-c2nnc[nH]2)no1
Second: CC1(C)CC(N2CCN(C3CCCC3)C(CCO)C2)CC(C)(C)C1 (stereo unspecified)
The INHIBITION of the first is higher: 22% for the first, -2.98% for the second.
